# TCR act = Activators of T cell receptors: qHTS campaign. Potency, µM (top dose mostly 9.22 µM), for the others: top-dose activation of IL-2 secretion, most hits filed as activators. 330,000 tested, under 10 active. primary human leukocytes, anti-CD3, IL-2 HTRF, 48 h; further: % of control where 0% means no effect
#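 48 hr co-incubation of compounds, a-CD3 beads and primary human leukocytes; IL-2 quantified homogeneously by HTRF with anti-IL-2 K and d2 conjugates.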
# LMNA splice mod = qHTS Assay for Modulators of Lamin A Splicing. 0.01% of 200,000 active. Potency, µM (highest dose often 46.1 µM), without a hit: at the highest dose ratio change, negative = inhibition, hits mostly inhibitors. AID 1487, 2009. HeLa LMNA splicing GFP/RFP minigene ratio, 48 h; active means well fitted inhibition curve with a large enough effect in the signal ratio, with a control signal flat, not every such curve was filed as active; inconclusive means small, poorly fitted or top-dose-only effect, or effect the other way, or a change in a side signal; the % refers to the signal ratio; further: potency means the concentration at half of the fitted maximal effect; on the % scale 0 is the no-effect control and ±100 the full control effect
#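 S3 HeLa cells stably expressing lamin A-EGFP splicing minigene plus DsRed2, 600 cells/well, 48 h compound exposure at 37C. Laser-scanning cytometry; analysed as GFP (500-530 nm)/RFP (575-640 nm) total intensity ratio; 0.5% DMSO vehicle.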
# IMPase Li inh = qHTS Assay for Identifying the Cell-Membrane Permeable IMPase Inhibitors: Potentiation with Lithium. CHO-M1 cells, IP1 TR-FRET (IP-One), carbachol + lithium. Potency, µM (highest dose often 59.4 µM), without a hit: top-dose activity, negative = IMPase inhibition, most hits filed as inhibitors. 0.35% of 210,000 active. AID 1457, 2008;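 further: IP1 builds up when IMPase is blocked and the TR-FRET signal falls; potency means the concentration at half of the fitted maximal effect; plate controls were basal vehicle for no effect and high inhibitor control for full effect; nearly all actives have a fitted effect of over 50% in size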
#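 CHO-M1, 2000 cells/well, 16–30 h culture; cpd + low Li+, 30 min 37C; lysis with d2-IP1/Eu-anti-IP1 Ab, 10 min RT; TR-FRET 665/620 ratio and 620 channel; AC50 via Hill.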
# Luc counter = Counterscreen for Luciferase (Kinase-Glo TM) Inhibition. Luciferin 4-monooxygenase (Photuris pensylvanica), Q27757. Kinase-Glo luciferase, ATP luminescence, 8 min. Potency, µM (highest dose often 38.3 µM), without a hit: top-dose activity change, negative = inhibition, actives largely listed as inhibitors. 0.28% of 200,000 active. AID 1379, 2008; further: potency means the concentration at half of the fitted maximal effect; on the % scale 0 is the no-effect control and ±100 the full control effect; nearly all actives have a fitted effect of over 60% in size
#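 Light output from Kinase-Glo luciferase with luciferin and 10 uM ATP in 50 mM imidazole pH 7.2, KCl, MgCl2, Tween 20, BSA; compound pin-delivered, 8-min ambient incubation, then luminescence read.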
# Active calls of the source: *; ? = inconclusive; . = no result shown; [ ] = dose if it differs, or a comment. Rows were chosen to be rich in hits. Some 0.34% of all compounds tested hit in one or more screens of this group. Unless noted, the call rests on the fitted dose curve; in most records, active means well fitted curve in the direction sought with a large enough effect; inconclusive means small, poorly fitted or top-dose-only effect, or another doubt; inactive means no such curve, though single readings can be large; an effect the other way counts as inactive or inconclusive.
SMILES,TCR act,LMNA splice mod,IMPase Li inh,Luc counter
CCOCCCNC(=O)Cn1ncc2c([nH]c3ccc(C)cc32)c1=O,.,9%[46 µM],.,.
Cc1ccc(C(=O)N2c3ccccc3CC2C)o1 (stereo not drawn),-4%,?,8%,11µM*
O=C(CCCCCn1c(=S)[nH]c2ccc(N3CCOCC3)cc2c1=O)NCc1ccc2c(c1)OCO2,.,.,?,2%
CCOc1ccc(/C(O)=C2/C(=O)C(=O)N(CCOCCO)C2c2cccnc2)cc1 (stereo not drawn),-4%,12%,11µM*,-4%
CC(C)c1ccc(NC(=O)c2cccc(Br)c2)cc1,6%,.,4%,-9%
COc1cccc(C=Nc2ccc3c(c2)OCCO3)c1O,5%,9%,17%[38.3 µM],7.9µM*
C=CCOc1cccc(C2C(C(=O)c3ccc(C)o3)=C(O)C(=O)N2Cc2ccncc2)c1 (stereo not drawn),-11%,8%,11µM*,-2%
Cc1nn2cc(-c3ccc(-c4ccccc4)cc3)nc2s1,-8%,-5%,-15%[38.3 µM],7%
COc1ccc(-c2cc3ncc(-c4ccccc4)c(N)n3n2)cc1,0%,.,19%,11µM*
COc1ccc2cc(-c3cc(C(=O)O)c4ccccc4n3)ccc2c1,3%,?,10µM*,7.9µM*
O=C(CSc1ncnc2c1oc1ccccc12)Nc1ccccc1C(F)(F)F,-1%[46.1 µM],-3%,5.6µM*,7%
N#Cc1cnc2cc(-c3ccccc3)nn2c1N,3%,.,.,.
O=C(O)/C(=C\c1ccncc1)c1cccc2ccccc12,.,.,-2%,-5%[7.66 µM]
C/C(CC(=O)Nc1ccccn1)=N\NC(=O)C(=O)Nc1cccc(C)c1,3%,3%,-22%[38.3 µM],-3%
COc1ccc(CCNC(=O)c2cccc(NS(=O)(=O)c3ccccc3F)c2)cc1OC,9%,.,.,.
Cn1c(N)c(C(=O)c2ccc(Cl)cc2)c(=O)n(C)c1=O,1%[46.1 µM],-6%,.,.
O=C1CCC(c2ccccc2)=NN1c1nc2ccccc2s1,.,.,6%,-3%[7.66 µM]
c1ccc2c(c1)nnn1c3ccccc3nc21,.,?,10%[38.3 µM],13µM*
COc1ccc(OCc2cccc(C(=O)O)c2)cc1,3%,-6%,6%,?
c1ccc2c(c1)Cc1cc3ccccc3nc1-2,0%,.,-19%,10µM*
CCc1cc(=O)oc2cc(C)cc(O)c12,-4%,-5%,3.2µM*,1%
C1CCc2nnc(-c3nnc4n3CCCCC4)n2CC1,0%,-6%,31%[38.3 µM],1%
C/C=C/C(=O)Nc1nnc(-c2ccccc2C)s1,10%,.,10µM*,-2%
COc1ccc(-c2c(C)c3ccc(O)c(CN4CCCC4)c3oc2=O)cc1,.,-3%[46 µM],.,.
CCOc1ccc(CCNC(=O)CSc2nn(-c3ccc(C)c(Cl)c3)c(=S)s2)cc1OCC,1%[46.1 µM],-4%,10µM*,3%
SMILES,TCR act,LMNA splice mod,IMPase Li inh,Luc counter
COC(=O)c1cc(NC(=O)c2c(Cl)nc3sccn23)cc(C(=O)OC)c1,-3%,4%,11µM*,-1%
CCN(CC)C(=O)CSc1nnc(-c2ccccn2)n1-c1ccc(C)c(C)c1,-2%,2%,8%[38.3 µM],2%
CCCCc1nc2sc3c(SCC(=O)NCc4ccco4)ncnc3c2c2c1CCC2,-1%,9%[0.0737 µM],5µM*,4%
Cc1ccc(/C=C/c2nc3ccccc3[nH]2)o1,-5%,?,7%,13µM*
CC(=O)C1=C(O)C(=O)N(c2ccc(Br)cn2)C1c1ccccc1F (stereo not drawn),10%,-4%,11µM*,1%
COc1ccc(-c2cc3nc(C)cc(-c4ccc(OC)cc4)n3n2)cc1,-3%,.,.,.
COc1cccc2cc(C(=O)C3=C(O)C(=O)N(CCN(C)C)C3c3ccc(Cl)cc3)oc12 (stereo not drawn),2%,.,.,.
CC(C)Oc1ccc(/C(O)=C2/C(=O)C(=O)N(CCCn3ccnc3)C2c2cccnc2)cc1 (stereo not drawn),-5%[46.1 µM],-10%,.,.
CN(C)CCNC(=O)c1cc2c(s1)-c1ccccc1OC2,2%,-3%,8.9µM*,-1%
CCOc1ccc(C(CC(=O)O)NC(=O)c2sc3ccccc3c2Cl)cc1 (stereo not drawn),-2%[46.1 µM],-10%,8.9µM*,2%
O=C1CC(c2ccco2)Cc2c1cnn2-c1nc2ccccc2s1 (stereo not drawn),-4%[46.1 µM],-14%,13µM*,1%
CCN(CC)CCC[C@H](C)Nc1c2ccc(Cl)cc2nc2ccc(OC)cc12,.,?,27%,0%[17.1 µM]
COc1ccc(NCc2ccsc2)cc1,-5%,.,.,.
O=C(N/N=C1\CCc2ccccc21)c1ccccc1O,0%[46.1 µM],-13%,-3%,10µM*
Cc1cc(=O)oc2cc(OC(=O)CCN3C(=O)c4ccccc4C3=O)ccc12,-2%,?,8.9µM*,-2%
COCCN1C(=O)C(=O)/C(=C(/O)c2ccc(OC(C)C)cc2)C1c1cccnc1 (stereo not drawn),-10%,-1%,10µM*,5%
NC(=S)NCCC[C@H](N)C(=O)O,.,.,-3%,.
COc1ccc(C(=O)N2CCC3(CC2)CN(CC(C)C)C3)cc1,.,.,3%,0%
COC(=O)c1sc(N2C(=O)C(O)=C(C(=O)c3ccc(C)o3)C2c2ccc(F)cc2)nc1C (stereo not drawn),6%,?,7.9µM*,-2%
N#CCCn1c(=O)c(-c2ccccc2)nc2cnc(OCc3ccccc3)nc21,.,.,11µM*,1%
Cc1ccc(-n2c(=S)[nH]c3c(oc4ccccc43)c2=O)cc1,-3%[46.1 µM],-9%,.,.
O=C(C1=C(O)C(=O)N(CCc2ccccc2)C1c1ccncc1)c1cc2ccccc2o1 (stereo not drawn),-6%,.,4.5µM*,-3%
Cc1occc1C(=O)Nc1cc(C(C)(C)C)on1,4%,1%,22%[38.3 µM],11µM*
C=CCn1c(=NC(=O)c2sc3ccccc3c2Cl)sc2cc(S(N)(=O)=O)ccc21,-18%[46.1 µM],11%,10µM*,-6%
O=C(Cn1nc2c(cc1=O)CCCC2)NCc1ccccc1,.,-10%[46 µM],.,.
SMILES,TCR act,LMNA splice mod,IMPase Li inh,Luc counter
CCOc1ccc(Br)cc1C(=O)Nc1ccc(C(=O)NCC(C)C)cc1,16%,4%,10µM*,2%
Cc1ccc(-n2[nH]c(C)c(C=Nc3ccc(S(=O)(=O)Nc4nccs4)cc3)c2=O)cc1,6%[46.1 µM],-11%,8%,?
COCCC(=O)N1CCC(Oc2ccc(C(=O)NC3CCOC(C)(C)C3)cc2)CC1 (stereo not drawn),0%,.,.,.
COc1cccc(NC(=O)CSc2ncnc3c2oc2ccccc23)c1,0%,0%,11µM*,15%
C=C(C)C(=O)Nc1nnc(-c2ccccc2C)s1,3%,.,22%,-2%
O=C(N/N=C/c1c(Cl)cccc1Cl)c1n[nH]c2c1CCCC2,-3%[46.1 µM],-29%,9%,8.9µM*
C(CCc1nnc2c(n1)CCCC2)Cc1nnc2c(n1)CCCC2,.,.,14%,-1%[7.66 µM]
